Experimental findings from the supplement of paper PMC6555819 are described below.

The assay has as its system RARb homodimer (NR concentration 270 nM). The assay can be described thus: PBM binding z-score (relative to random genomic background probes); higher = stronger binding; sequences stand for … in GC…GCGATTGACAGCGTAGAATGAAGG
In a few lines:
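On custom Agilent 4×180K arrays, double-stranded probes with 34-nt variable regions carried direct-repeat seeds, single-nucleotide variants, half-site ablations or random human genomic background. Ligand-free nuclear receptor dimers were applied for 1 h, and binding was read with antibodies against each partner (one per run). Binding z-scores come from regression-normalized fluorescence, with the random background probes as reference.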
For the sequence GATACAGGGTCAGGTAGAGGCCAGAGTATGGAAA, the PBM binding z-score came out at 3.48. In the case of TTACCAAGGTGAGCTGAGGTCCTTGATCCAACTC it was 0.469; in that of AGAACGAGGGCAATGAGTTGAGAGCACGGGTGGC, 1.1; in that of ATCGATAGGTCGTGAGGTGAGTATACAGAAAGGC, 1.39. GATACAGGGTCAAGGCAAGAGTACGCGTATTGAT gave a PBM binding z-score of 3.45. Turning to TCTAGTTGGTCACGCAGGTCACACACGACGGGTA, the PBM binding z-score amounted to 3.63. Regarding CTCGAAAGGTCGTGCTCAGGTGACTATACCAAAC, the PBM binding z-score was found to be 3.17. Consider CATACTGGGCCAAAGGTCATTGATTCCAATGCTC, for which the PBM binding z-score came out at 4.79. TCGAGTAGGTTACCAATAGGGCATTCAGCTTTCT showed a PBM binding z-score of 0.965. In the case of CGTCCAAGGTCAAGGTCAGTGATAGAGACTCGAA it was 5.36.

With ATATGTAGGATACATCCGGGTCATTCAGGCTATG, the PBM binding z-score worked out at 2.18.

With TCTAGTTGGTCAAGGAGGTCACACACGACGGGTA, the PBM binding z-score turned out to be 4.26. As to GCATATACGTAATACAAGGTGAAAGTCCGATTGT, the PBM binding z-score was 0.656.

With ACTAGTTGGACAGCTGAGGTCACACACAATTCGG, the PBM binding z-score came out at 4.06. Regarding CCTAGTTGGTCAAGGTCACACGCGCTATAGGTAC, the PBM binding z-score worked out at 4.39. Under ATATGTAGGTTACGGGTCATTCAGGTTGGTTCGC stands 3.24; under ATCGAAAGCTCGTGAGGTGAGTATACAGAAAGGC, -0.145. The sequence CCTATTAGTTGACCATCAGGGCAACCGAAGCTCG came in with a PBM binding z-score of 1.35. In the case of TCGAGTAGGTGAGTCGGGGCATTCAGCCAACATA, the PBM binding z-score was determined as 0.348. Regarding ACTAGTTGGTCAGCTGAGCTCACACACAATTCGG, the PBM binding z-score stood at 0.0845. TCTTGTAGATCAAAGGGTAAGAAAGCCGAAGCCT registered a PBM binding z-score of -0.068. Under TATACAGGGTCAAAGGCCAGAATACGAATGTCGA stands 3.2.
